Results taken from PubChem BioAssay AID1159580 (chemical genetic matrix, 2015).
Values joined by “and” are separate entries in the source; they are usually repeats but may differ in a detail not shown here. Identical values can stand only once. Out of some 5,500 compounds screened, about 2,000 (36%) were called active. About 18% were inconclusive and are not listed. Rule as the data show it: active = normalized growth mostly below about 0.91 (no sharp cut-off); inconclusive = no clear call, values can overlap the other calls; inactive = mostly above about 0.92. The list shows a part of the results.

Assay: chemical genetic growth profiling, strain panel (AID 1159580);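 also: tested at 20 µM; growth read once vehicle control cultures reached saturation at 30 °C; 1 = growth at the plate median or of vehicle wells; lower values mean less growth of the strain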
Settings: S. cerevisiae deletion strains, growth OD
[1] = locus YDR150W, strain NUM1, hits give low values
[2] = locus YNL153C, strain GIM3, hits give low values
[3] = locus YPL241C, strain CIN2, hits give low values
[4] = locus YAL013W, strain DEP1, hits give low values
[5] = locus YBR229C, strain ROT2, hits give low values
[6] = locus YDL101C, strain DUN1, hits give low values
[7] = locus YEL061C, strain CIN8, hits give low values
[8] = locus YGR078C, strain PAC10, hits give low values
[9] = locus YGR229C, strain SMI1, hits give low values
[10] = locus YHR030C, strain SLT2, hits give low values
[11] = locus YHR087W, strain rtc3, hits give low values
[12] = locus YJL187C, strain SWE1, hits give low values
[13] = locus YJR043C, strain POL32, hits give low values
[14] = locus YJR075W, strain HOC1, hits give low values
[15] = locus YLR039C, strain RIC1, hits give low values
[16] = locus YLR058C, strain SHM2 (second series), hits give low values
[17] = locus YLR085C, strain ARP6, hits give low values
[18] = locus YLR262C, strain YPT6, hits give low values
[19] = locus YML094W, strain GIM5, hits give low values
[20] = locus YMR219W, strain ESC1, hits give low values
[21] = locus YMR263W, strain SAP30, hits give low values
[22] = locus YNL298W, strain CLA4 (second series), hits give low values
[23] = locus YNL322C, strain KRE1, hits give low values
[24] = locus YNR030W, strain Alg12, hits give low values
[25] = locus YPL055C, strain LGE1, hits give low values
[26] = locus YPR135W, strain CTF4, hits give low values

Measured: normalized growth

Cc1ccc([N+](=O)[O-])cc1S(=O)(=O)N(C)C
inactive: locus YAL040C, strain CLN3, hits give low values 0.984 | locus YCL061C, strain MRC1 (second series), hits give low values 1 | [1] 1.03 | locus YDR363W, strain ESC2, hits give low values 0.972 | locus YER002W, strain NOP16, hits give low values 1 | [2] 0.846 | locus YNL175C, strain NOP13, hits give low values 0.996 | locus YNL197C, strain WHI3, hits give low values 0.926 | locus YNL224C, strain SQS1, hits give low values 0.979 | locus YOR083W, strain WHI5 (second series), hits give low values 0.955 | [3] 0.998

O=[N+]([O-])c1ccc2c(c1)NC(c1ccc([N+](=O)[O-])s1)O2 (centres undefined)
active: [4] 0.0563 | [5] 0.0525 | locus YCL061C, strain MRC1, hits give low values 0.0508 | [6] 0.0673 | locus YDL134C, strain PPH21, hits give low values 0.0453 | [1] 0.0493 | [7] 0.049 | locus YGR052W, strain FMP48, hits give low values 0.104 | [8] 0.0481 | [9] 0.0516 | [10] 0.0641 and 0.114 | locus YHR079C, strain IRE1, hits give low values 0.11 | locus YHR082C, strain KSP1, hits give low values 0.106 | [11] 0.0539 | locus YJL095W, strain BCK1, hits give low values 0.1 | [12] 0.0478 | [13] 0.0509 | locus YJR066W, strain TOR1, hits give low values 0.1 | [14] 0.0918 | locus YKL171W, strain NNK1, hits give low values 0.387 | locus YKL203C, strain TOR2, hits give low values 0.0984 | [15] 0.0606 | [16] 0.0478 | [17] 0.0638 | locus YLR113W, strain HOG1, hits give low values 0.187 | [18] 0.0626 | [19] 0.0601 | [20] 0.0484 | [21] 0.0575 | [2] 0.0476 | locus YNL183C, strain NPR1, hits give low values 0.108 | locus YNL207W, strain RIO2, hits give low values 0.107 | [22] 0.0735 | [23] 0.0534 | [24] 0.063 | locus YOR119C, strain RIO1, hits give low values 0.0996 | locus YOR231W, strain MKK1, hits give low values 0.101 | [25] 0.0657 | [3] 0.0629 | locus YPL256C, strain CLN2, hits give low values 0.17 | [26] 0.149

CN1c2ccccc2C(=O)NC1c1ccc([N+](=O)[O-])s1 (centres undefined)
inactive: [4] 1 | [5] 0.988 | [6] 1.02 | [1] 1 | [7] 0.967 | [8] 1.02 | [9] 0.989 | [10] 1 | [11] 0.991 | [12] 0.996 | [13] 1.01 | [14] 1.02 | [15] 1.02 | [16] 0.995 | [17] 1.03 | [18] 1.05 | [19] 0.989 | [20] 0.995 | [21] 1 | locus YMR307W, strain GAS1, hits give low values 1.01 | [2] 1.02 | [22] 1.01 | [23] 0.995 | [24] 0.988 | [25] 0.971 | [3] 1 | [26] 1.05
